Inconclusive results are not listed. The source made the active and inactive calls. Unless noted, calls follow the shape of the dose curve; as a rule, active = well fitted curve in the direction sought with a large enough effect in the repeat runs; inconclusive = weak or mixed curves; inactive = no such curve, though single readings can be large; an effect the other way counts as inactive or inconclusive.
Assays:
[1] = molecular target: Retinoic acid receptor RXR-alpha (Homo sapiens) (UniProt P19793); assay: qHTS assay to identify small molecule agonists of the RXR signaling pathway (AID 1159527; calls by dose curve; also: nearly all actives have a fitted effect of over 35% in size; also: potency is read from the fitted curve at half-maximal effect); settings: HEK293T RXRa-UAS-bla, beta-lactamase ratio, 16 h; series mostly up to 76.8 µM
Procedure, shortened: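 Reporter activation is measured as beta-lactamase activity via FRET substrate cleavage (emission 460/530 nm) in HEK 293T cells expressing an RXR-alpha-driven bla construct, following 16 hr compound exposure at 37 C.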

[2] = qHTS assay to identify small molecule agonists of the RXR signaling pathway - cell viability counter screen (AID 1159529); settings: RXR-alpha-bla HEK293T viability, CellTiter-Glo, 16 h; series mostly up to 76.8 µM; also: nearly all actives have a fitted effect of over 50% in size
Procedure, shortened: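 Tox21 10K compounds were tested for cytotoxicity against GeneBLAzer RXR-alpha HEK 293T cells grown in 2% charcoal-stripped FBS. Exposure lasted 16 hr at 37 C, 5% CO2; viability read by CellTiter-Glo luminescence.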

[3] = qHTS assay to identify small molecule antagonists of the retinoid acid receptor (RAR) signaling pathway - cell viability counter screen (AID 1159551); settings: C3RL4 cells viability, ATP luminescence (CellTiter-Glo), 6 h; series mostly up to 92.4 µM; also: nearly all actives have a fitted effect of over 35% in size
Procedure, shortened: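 Viability of C3RL4 cells is quantified from ATP by luminescence after 6 h treatment at 37 C with compounds and 1 uM retinol.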

[4] = qHTS assay to identify small molecule antagonists of the estrogen related receptor (ERR) signaling pathway from Tox21 library - cell viability counter screen (AID 1224834); settings: ERR reporter cells viability, CellTiter-Fluor, 17.5 h; series mostly up to 92.4 µM; also: nearly all actives have a fitted effect of over 30% in size
Procedure, shortened: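 In this quantitative HTS format, ERR cells receive compounds in DMSO and are incubated for 17.5 h at 37 C. Live-cell protease activity is then detected with CellTiter-Fluor.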

[5] = molecular target: Luciferin 4-monooxygenase (Photinus pyralis) (UniProt P08659); assay: qHTS assay to identify small molecule inhibitors of firefly luciferase (AID 1224835); also: nearly all actives have a fitted effect of over 25% in size; settings: purified P. pyralis luciferase, luminescence inhibition; series mostly up to 115 µM
Procedure, shortened: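 Quantitative HTS format; KM concentrations of both substrates. Purified P. pyralis FLuc activity quantified from luminescence images.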

[6] = qHTS assay to identify small molecule agonists of the constitutive androstane receptor (CAR) signaling pathway - cell viability counter screen (AID 1224836); settings: HepG2-CYP2B6-hCAR viability, CellTiter-Fluor, 23 h, PK11195 added to every well; series mostly up to 92.4 µM; also: nearly all actives have a fitted effect of over 45% in size
Procedure, shortened: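 Fluorescence from CellTiter-Fluor indicates live cells after 23 h exposure. The human hepatoma line expresses hCAR and a CYP2B6-2.2kb reporter. Incubation medium contains 0.75 uM PK11195 (final).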

[7] = qHTS assay to identify small molecule antagonists of the constitutive androstane receptor (CAR) signaling pathway - cell viability counter screen (AID 1224837); settings: HepG2-CYP2B6-hCAR viability, CellTiter-Fluor, 23 h, co-treated with 50 nM CITCO; series mostly up to 92.4 µM; also: nearly all actives have a fitted effect of over 45% in size
Procedure, shortened: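 In quantitative HTS format, compounds at 15 concentrations were applied to HepG2 cells double-transfected with hCAR and CYP2B6-2.2kb under 50 nM CITCO stimulation; live-cell protease activity was read after 23 hr via CellTiter-Fluor.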

[8] = molecular target: Nuclear receptor subfamily 1 group I member 3 (Homo sapiens) (UniProt Q14994); assay: qHTS assay to identify small molecule antagonists of the constitutive androstane receptor (CAR) signaling pathway (AID 1224838); settings: HepG2-CYP2B6-hCAR luciferase, CITCO-stimulated, 24 h; series mostly up to 92.4 µM; also: nearly all actives have a fitted effect of over 40% in size
Procedure, shortened: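 CITCO-stimulated (50 nM final) HepG2 cells stably transfected with hCAR and CYP2B6-2.2kb luciferase were exposed to compounds at 15 concentrations for 24 h at 37 C/5% CO2. A luciferase reagent was added and luminescence recorded after 30 min.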

[9] = molecular target: Nuclear receptor subfamily 1 group I member 3 (Homo sapiens) (UniProt Q14994); assay: qHTS assay to identify small molecule agonists of the constitutive androstane receptor (CAR) signaling pathway (AID 1224839); settings: HepG2 hCAR CYP2B6-luciferase, agonist mode, 24 h; series mostly up to 92.4 µM;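 also: HepG2 cells stably carrying human CAR and a CYP2B6 luciferase reporter; nearly all actives have a fitted effect of over 15% in size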
Procedure, shortened: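 Stable hCAR/CYP2B6-2.2kb HepG2 line in DMEM with 10% FBS; compounds (15 concentrations) and 0.75 uM PK11195 final, 24 h at 37 C/5% CO2, then ONE-Glo luminescence after 30 min.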

[10] = qHTS assay to identify small molecule antagonists of the estrogen related receptor signaling pathway with the pleiotropic PPARgamma coactivator (PGC) from Tox21 10K library - cell viability counter screen (AID 1224840; active = well fitted cell-killing curve with a large enough effect in the repeat runs, not every such curve was filed as active; also: nearly all actives have a fitted effect of over 40% in size); settings: PGC/ERR reporter cells viability, CellTiter-Fluor, 17.5 h; series mostly up to 92.4 µM
Procedure, shortened: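 Viability counter screen, PGC/ERR cells: 17.5 h compound exposure at 37 C, CellTiter-Fluor fluorescence endpoint.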

[11] = qHTS assay to identify small molecule antagonists of the estrogen related receptor signaling pathway with the pleiotropic PPARgamma coactivator (PGC) from Tox21 10K library (AID 1224841; call rule not given here; also: actives are mostly falling curves and most rising ones were filed inactive; nearly all actives have a fitted effect of over 50% in size); settings: PGC/ERR reporter cell line, ONE-Glo luciferase, 18 h; series mostly up to 92.4 µM
Procedure, shortened: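 In the PGC/ERR line, DMSO solutions of test chemicals are pin-delivered to 2,000 cells/well six hours after dispensing. Following eighteen hours' incubation, One-Glo reagent is added and luminescence recorded.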

[12] = qHTS assay to identify small molecule agonists of the estrogen related receptor signaling pathway with the pleiotropic PPARgamma coactivator (PGC) from Tox21 10K library (AID 1224842); settings: PGC/ERR reporter cell line, luciferase ONE-Glo, 18 h; series mostly up to 92.4 µM; also: nearly all actives have a fitted effect of over 15% in size
Procedure, shortened: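 PGC/ERR reporter cells (NTP line) were seeded 2,000 per well, rested 6 h at 37 C/5% CO2, then pin-dosed with compounds in DMSO for 18 h at 37 C; luciferase read by One-Glo luminescence after 30 min at room temperature.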
% is scaled to controls: 0 for no effect and ±100 for the full control effect.

Chain of Retinoic acid receptor RXR-alpha (Homo sapiens) (P19793 whole entry, looked up): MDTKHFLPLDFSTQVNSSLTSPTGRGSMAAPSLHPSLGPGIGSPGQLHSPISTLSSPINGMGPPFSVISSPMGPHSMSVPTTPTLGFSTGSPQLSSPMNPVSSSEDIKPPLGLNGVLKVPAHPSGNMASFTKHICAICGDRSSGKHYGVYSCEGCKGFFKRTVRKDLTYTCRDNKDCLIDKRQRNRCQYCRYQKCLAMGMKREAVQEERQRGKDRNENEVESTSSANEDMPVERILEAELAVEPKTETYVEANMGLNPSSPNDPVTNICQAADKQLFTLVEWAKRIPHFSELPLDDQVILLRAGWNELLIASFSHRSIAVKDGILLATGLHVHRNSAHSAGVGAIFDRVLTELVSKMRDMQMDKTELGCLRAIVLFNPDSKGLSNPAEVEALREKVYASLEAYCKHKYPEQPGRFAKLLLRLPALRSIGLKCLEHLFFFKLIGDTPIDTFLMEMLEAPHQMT
Chain of Luciferin 4-monooxygenase (Photinus pyralis) (P08659 whole entry, looked up): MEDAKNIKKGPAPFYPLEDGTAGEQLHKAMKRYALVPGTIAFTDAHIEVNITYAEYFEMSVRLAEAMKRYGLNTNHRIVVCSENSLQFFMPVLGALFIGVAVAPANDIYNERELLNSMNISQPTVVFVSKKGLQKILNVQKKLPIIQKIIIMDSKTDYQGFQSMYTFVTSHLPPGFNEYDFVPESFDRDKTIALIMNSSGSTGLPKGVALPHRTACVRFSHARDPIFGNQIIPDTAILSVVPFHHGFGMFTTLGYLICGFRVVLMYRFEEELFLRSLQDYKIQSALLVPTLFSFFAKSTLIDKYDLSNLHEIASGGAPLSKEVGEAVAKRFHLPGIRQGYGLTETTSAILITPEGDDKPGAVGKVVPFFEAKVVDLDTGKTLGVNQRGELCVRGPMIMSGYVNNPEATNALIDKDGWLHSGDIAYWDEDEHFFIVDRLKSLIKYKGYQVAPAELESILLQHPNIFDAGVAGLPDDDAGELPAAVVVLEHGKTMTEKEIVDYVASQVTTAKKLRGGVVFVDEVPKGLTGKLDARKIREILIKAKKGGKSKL
Chain of Nuclear receptor subfamily 1 group I member 3 (Homo sapiens) (Q14994 whole entry, looked up): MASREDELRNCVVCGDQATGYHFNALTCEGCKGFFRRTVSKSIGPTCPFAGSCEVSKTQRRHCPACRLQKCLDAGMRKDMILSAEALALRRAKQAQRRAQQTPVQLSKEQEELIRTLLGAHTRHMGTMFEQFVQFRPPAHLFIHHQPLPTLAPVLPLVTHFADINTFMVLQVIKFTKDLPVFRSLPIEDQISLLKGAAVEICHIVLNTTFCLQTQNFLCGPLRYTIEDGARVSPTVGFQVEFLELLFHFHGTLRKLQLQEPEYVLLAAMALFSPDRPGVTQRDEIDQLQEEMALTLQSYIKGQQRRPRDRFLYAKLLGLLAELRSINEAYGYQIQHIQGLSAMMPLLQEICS

CO[Si](CCCNCCC[Si](OC)(OC)OC)(OC)OC
inactive: Potency [1] | Potency [2] | outcome [3] | Potency [4] | Potency [5] | outcome [6] | outcome [7] | Potency [8] | Potency [9] | outcome [10]

CC(C)COC(=O)c1ccccc1O
inactive: Potency [1] | Potency [2] | outcome [3] | Potency [4] | Potency [5] | outcome [6] | outcome [7] | Potency [8] | Potency [9] | outcome [10]

COCc1ccc(COC)cc1
inactive: Potency [1] | Potency [2] | outcome [3] | Potency [4] | Potency [5] | outcome [6] | outcome [7] | Potency [8] | Potency [9] | outcome [10]

O=c1[nH]c(=O)n([C@H]2O[C@H](CO)[C@@H](O)[C@@H]2O)cc1/C=C\Br
inactive: Potency [1] | Potency [2] | outcome [3] | Potency [4] | Potency [5] | outcome [6] | outcome [7] | Potency [8] | Potency [9] | outcome [10]

CCCCCOC(=O)Nc1nc(=O)n([C@@H]2O[C@H](C)[C@@H](O)[C@H]2O)cc1F
inactive: Potency [1] | Potency [2] | outcome [3] | Potency [4] | Potency [5] | outcome [6] | outcome [7] | Potency [8] | Potency [9] | outcome [10]

CC(C)=CC(=O)O
inactive: Potency [1] | Potency [2] | outcome [3] | Potency [4] | Potency [5] | outcome [6] | outcome [7] | Potency [8] | Potency [9] | outcome [10]

CC(CCO)CCCC(C)(C)O (stereo unspecified)
inactive: Potency [2] | outcome [3] | Potency [4] | Potency [5] | outcome [6] | outcome [7] | Potency [9] | outcome [10]
active: Potency [1] 3.09 µM

Cc1nccn1CC1CCc2c(c3ccccc3n2C)C1=O (stereo unspecified)
inactive: Potency [1] | Potency [2] | outcome [3] | Potency [4] | Potency [5] | outcome [6] | outcome [7] | Potency [8] | Potency [9] | outcome [10]

CCN1CCCC(OC(=O)C(c2ccccc2)c2ccccc2)C1 (stereo unspecified)
inactive: Potency [1] | Potency [2] | outcome [3] | Potency [4] | Potency [5] | outcome [6] | outcome [7] | Potency [8] | Potency [9] | outcome [10]

C=C(C)C(=O)NCCC[N+](C)(C)C
inactive: Potency [1] | Potency [2] | outcome [3] | Potency [4] | Potency [5] | outcome [6] | outcome [7] | Potency [8] | Potency [9] | outcome [10]

CC(O)CN(CCCN(C)C)CCCN(C)C (stereo unspecified)
inactive: Potency [1] | Potency [2] | outcome [3] | Potency [4] | Potency [5] | outcome [6] | outcome [7] | Potency [9] | outcome [10]

CC1=CC(C)C(C=O)C(C)C1 (stereo unspecified)
inactive: Potency [1] | Potency [2] | outcome [3] | Potency [4] | Potency [5] | outcome [6] | outcome [7] | Potency [8] | Potency [9] | outcome [10]

NCCN1CCNC1=O
inactive: Potency [1] | Potency [2] | outcome [3] | Potency [4] | Potency [5] | outcome [6] | outcome [7] | Potency [9] | outcome [10]

CC(=O)c1ccc(C)cc1
inactive: Potency [1] | Potency [2] | outcome [3] | Potency [4] | Potency [5] | outcome [6] | outcome [7] | Potency [8] | Potency [9] | outcome [10]

NCC[C@H](O)C(=O)N[C@@H]1C[C@H](N)[C@@H](O[C@H]2O[C@H](CN)[C@@H](O)[C@H](O)[C@H]2O)[C@H](O)[C@H]1O[C@H]1O[C@H](CO)[C@@H](O)[C@H](N)[C@H]1O
inactive: activation [1] 7.2% [at 0.29 µM] | activity change, negative = cytotoxicity [2] 9.63% [at 0.29 µM] | activity change, negative = cytotoxicity [3] 2.52% [at 0.349 µM] | viability change, negative = cytotoxic [4] 0.879% [at 0.349 µM] | activity change, negative = inhibition [5] -1.73% [at 0.435 µM] | viability change, negative = cytotoxic [6] 2.17% [at 0.349 µM] | activity change, negative = cytotoxicity [7] 3.03% [at 0.349 µM] | activity, negative = inhibition [8] -4.74% [at 0.349 µM] | activation [9] 1.57% [at 0.349 µM] | viability change, negative = cytotoxic [10] 1.22% [at 0.349 µM]

C=CC(=O)N1CCOCC1
inactive: Potency [1] | Potency [2] | outcome [3] | Potency [4] | Potency [5] | outcome [6] | outcome [7] | Potency [8] | outcome [10] | Potency [11] | Potency [12]

CCCc1ccccc1O
inactive: Potency [1] | Potency [2] | outcome [3] | Potency [4] | Potency [5] | outcome [6] | outcome [7] | Potency [9] | outcome [10]

C=CCOCC(O)CS(=O)(=O)O (stereo unspecified)
inactive: Potency [1] | Potency [2] | outcome [3] | Potency [4] | Potency [5] | outcome [6] | outcome [7] | Potency [8] | Potency [9] | outcome [10]

CC1=CCC2C(C1)C2(C)C (stereo unspecified)
inactive: Potency [1] | Potency [2] | outcome [3] | Potency [4] | Potency [5] | outcome [6] | outcome [7] | Potency [9] | outcome [10]

C#CC(O)CCCCC (stereo unspecified)
inactive: Potency [1] | Potency [2] | outcome [3] | Potency [4] | Potency [5] | outcome [6] | outcome [7] | Potency [8] | Potency [9] | outcome [10]

CCCCCCCCCCC1CO1 (stereo unspecified)
inactive: Potency [1] | Potency [2] | outcome [3] | Potency [4] | Potency [5] | outcome [6] | outcome [7] | Potency [8] | Potency [9] | outcome [10]

O=C(O)c1ccccc1S
inactive: Potency [1] | Potency [2] | outcome [3] | Potency [4] | Potency [5] | outcome [6] | outcome [7] | Potency [8] | Potency [9] | outcome [10]
